Measurements reported in PubChem BioAssay (NCATS).
Records with an inconclusive call do not appear. Values without a mark were called inactive. The source made the active and inactive calls. The call rests on the fitted dose curve; in most records, active means well fitted inhibition curve with a large enough effect; inconclusive means small, poorly fitted or top-dose-only effect; inactive means flat fitted curve, though single readings scatter.

assay: P-glycoprotein substrates identified in KB-8-5-11 adenocarcinoma cell line, qHTS therapeutic library screen (AID 1346987); settings: KB-8-5-11 (P-gp overexpressing) viability, CellTiter-Glo, 72 h; series mostly up to 44.5 µM; activity change, negative = cytotoxicity: at the top concentration; further: nearly all actives have a fitted effect of over 65% in size
In short: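 P-gp-mediated resistance screen: KB-8-5-11 cells treated 72 h with compounds in dose-response. CellTiter-Glo viability.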
On the % scale 0 is the no-effect control and ±100 the full control effect; potency means the concentration at half of the fitted maximal effect.

SMILES	activity change, negative = cytotoxicity	Potency	outcome
CC1CCC2(C(=O)O)CCC3(C)C(=CCC4C5(C)CCC(OC(=O)/C=C/c6ccccc6)C(C)(C)C5CCC43C)C2C1C (centres undefined)	-2.86% [at 17.3 µM]	–	–
Cc1cccc(Oc2cnc(=O)[nH]c2)c1	5.81%	–	–
CC(=O)OC[C@]12[C@H](OC(C)=O)C(=O)[C@@H]3[C@@H](OC(C)=O)[C@@]14O[C@@]3(C)COC(=O)c1cccnc1[C@@H](C)[C@H](C)C(=O)O[C@@H]([C@H](O)[C@@H]2OC(C)=O)[C@]4(C)O	-8.22% [at 17.3 µM]	–	–
CC(NC(=O)CCc1nc2ccccc2c(=O)[nH]1)c1ccccc1 (centres undefined)	-4.85%	–	–
COc1ccccc1NC(=O)OCC1CCN(C(=O)OC(C)(C)C)CC1	-19.3%	–	–
CC(C)(O)C1CCC(C)(C2CCC3(C)C4CCC5C(C)(C(=O)OC6OC(CO)C(O)C(O)C6O)C(O)CC(O)C56CC46CCC23C)O1 (centres undefined)	-0.552% [at 17.3 µM]	–	–
O=C(Cc1ccc(-c2ccccc2)cc1)NC1CCC1	4.74%	–	–
O=C(c1ccccc1)c1ccc2nc(NC(=O)c3csc(C4CCN(c5ncnc6ccsc56)CC4)n3)[nH]c2c1	–	5.8 µM (active)	–
COC(=O)c1ccnc(-c2cc(C(=O)NCCc3ccccc3)ccn2)c1	-1.75%	–	–
CC1(O)CC(O)C2(O)C=COC(O[C@@H]3O[C@H](CO)[C@@H](O)[C@H](O)[C@H]3O)C12 (some centres undefined)	5.69%	–	–
C/C1=C\CCC2=C[C@@H](OC2=O)c2c(C)coc2C1	5.15%	–	–
C/C(=C/CO)CC[C@@H]1[C@@](C)(O)CCC2C(C)(C)CCC[C@]21C (some centres undefined)	-7.26%	–	–
COC(=O)C12CCC(C)C(C)C1C1=CCC3C4(C)CCC(OC(C)=O)C(C)(C)C4CCC3(C)C1(C)CC2 (centres undefined)	0.509% [at 17.3 µM]	–	–
COc1cc2c(cc1OC)N1C(=O)C[C@]34C=CCN5CC[C@@H]2[C@@H](CC3)[C@]514	0.578%	–	–
COC(=O)C1=CO[C@@H](O[C@@H]2O[C@H](CO)[C@@H](O)[C@H](O)[C@H]2O)[C@@H]2[C@@](C)(O)[C@@H](OC(=O)/C=C/c3ccc(O)cc3)C[C@]12O	1.48% [at 17.3 µM]	–	–
C=CC(=O)Nc1cc(Nc2nccc(-c3c[nH]c4ccccc34)n2)c(OC)cc1N(C)CCN(C)C	–	6.51 µM (active)	–
CC(=O)NC1=NN(C(C)=O)C(C)(c2ccccc2)S1 (centres undefined)	–	5.8 µM (active)	–
Cc1ccc(C)c(OCCn2cc(C(=O)O)c3ccccc32)c1	4.01%	–	–
COc1ccc([C@@]2(O)c3c(ccc4c3OC(C)(CCC=C(C)C)C=C4)NC(=O)[C@@H]2OC)cc1 (some centres undefined)	0.889% [at 17.3 µM]	–	–
CC(O)/C=C/C1C(C)C(O[C@@H]2O[C@H](CO)[C@@H](O)[C@H](O)[C@H]2O)C(O)CC1(C)C (some centres undefined)	-1.17%	–	–
COc1cccc(-c2cc(NCc3ccc4c(c3)OCO4)nc(N)n2)c1	–	0.164 µM (active)	–
C/C=C(/COC(=O)/C(C)=C/C)C(=O)OC(CC)c1ccc(OC)c(OC)c1 (centres undefined)	–	–	inactive
COC(=O)C1=CO[C@@H](O)C2C(CO)=CCC12 (some centres undefined)	3.14%	–	–
O=C(O)c1cccc(S(=O)(=O)N2CCc3ccccc3C2)c1	–	–	inactive
CC1=C(CO)C(=O)O[C@@H]([C@@H](C)[C@H]2CC[C@H]3[C@@H]4C[C@H]5O[C@]56[C@@H](O)C=CC(=O)[C@]6(C)[C@H]4CC[C@]23C)C1	–	2.52 µM (active)	–
Nc1ccc(-c2cccc3c(=O)cc(N4CCOCC4)oc23)cc1	–	6.51 µM (active)	–
CCCCc1nc2cc(/C=C/C(=O)NO)ccc2n1CCN(CC)CC	–	3.26 µM (active)	–
OC[C@H]1O[C@@H](O[C@H]2[C@H](OCCc3ccccc3)O[C@H](CO)[C@@H](O)[C@@H]2O)[C@H](O)[C@@H](O)[C@@H]1O	0.307% [at 17.3 µM]	–	–
c1ccc(-c2ncc(CN3CCN(c4ncccn4)CC3)[nH]2)cc1	-12%	–	–
